# Data from PubChem BioAssay.
# Several values for one entry are separate records, joined by “and”; a condition that tells them apart may be missing. Identical values can stand only once. Activity calls are given as the source filed them.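 How the source made its calls, unless noted: active means compound that reduces growth-factor-driven endothelial tube area in a mixed cell culture, no cutoff stated; inactive means the rest.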
# Key:
# [1] = Wnt pathway potentiators raising nuclear beta-catenin – imaging, WNT3A-conditioned medium, mouse C2C12, NPC library, primary screen (AID 1117326; in the data active means nuclear beta-catenin stimulation mostly above about 4.2%, no sharp cut-off; inactive means mostly below about 10%); conditions: stronger effect = higher value
# [2] = stimulators of insulin release from INS-1E, primary screen, cell-based, 5 mM glucose, NPC library (AID 1117329;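 active means compound raises insulin release from rat beta cells at 5 mM glucose, no numeric limit stated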); conditions: rat INS-1E insulin secretion, at 10 µM, stronger effect = higher value
# [3] = growth inhibition of GSK3B-pretreated HCT116 cells – cell-based, CellTiter-Glo, 0.2 to 20 µM (AID 1117336;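 active means compounds lowering colon cancer cell viability after pretreatment blocking the GSK3B kinase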); conditions: HCT116 viability after GSK3B inhibitor, at 20 µM, stronger effect = higher value
# [4] = inhibition of endothelial tube formation, primary screen, imaging, VEGF stimulated, CD31 staining, tube area, NPC library (AID 1117340); conditions: VEGF-stimulated ADSC/ECFC co-culture, at 10 µM, stronger effect = higher value
# [5] = GLP1 release stimulators, primary, NCI-H716, NPC library (AID 1117341;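 active means compound raises GLP1 secretion from the human gut endocrine cells, with no numeric limit stated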); conditions: NCI-H716 cells, at 10 µM, stronger effect = higher value
# [6] = HCT116 colon cancer cell growth inhibition, primary screen, CellTiter-Glo luminescence, NPC library (AID 1117342;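 active means compounds that lower survival of HCT116 colon cancer cells in the luminescence readout, no numeric limit stated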); conditions: at 20 µM (top of the series)
# [7] = reduced SW480 viability measured with CellTiter-Glo, NPC library, primary (AID 1117343;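 active means compounds that lower viability of the colon cancer cells in the luminescence readout, with no numeric limit stated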); conditions: CellTiter-Glo luminescence; at 20 µM (top of the series)
# [8] = NPC library primary testing for decreased DLD-1 cell viability via CellTiter-Glo (AID 1117346;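 active means compounds that lower survival of DLD-1 colon cancer cells in the luminescence readout, no cutoff given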); conditions: DLD-1 viability, CellTiter-Glo luminescence; at 20 µM (top of the series)
# [9] = biological target: 6-phosphogluconate dehydrogenase, decarboxylating (Homo sapiens) (UniProt P52209); assay: inhibition of human phosphogluconate dehydrogenase – biochemical, recombinant enzyme, NADPH absorbance, primary screen (AID 1159550;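 active means at least 20% inhibition of 6-phosphogluconate dehydrogenase activity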); conditions: recombinant 6PGD, NADPH absorbance 341 nm; at 10 µM; stronger effect = higher value
# Chain of 6-phosphogluconate dehydrogenase, decarboxylating (Homo sapiens) (P52209 whole entry, looked up): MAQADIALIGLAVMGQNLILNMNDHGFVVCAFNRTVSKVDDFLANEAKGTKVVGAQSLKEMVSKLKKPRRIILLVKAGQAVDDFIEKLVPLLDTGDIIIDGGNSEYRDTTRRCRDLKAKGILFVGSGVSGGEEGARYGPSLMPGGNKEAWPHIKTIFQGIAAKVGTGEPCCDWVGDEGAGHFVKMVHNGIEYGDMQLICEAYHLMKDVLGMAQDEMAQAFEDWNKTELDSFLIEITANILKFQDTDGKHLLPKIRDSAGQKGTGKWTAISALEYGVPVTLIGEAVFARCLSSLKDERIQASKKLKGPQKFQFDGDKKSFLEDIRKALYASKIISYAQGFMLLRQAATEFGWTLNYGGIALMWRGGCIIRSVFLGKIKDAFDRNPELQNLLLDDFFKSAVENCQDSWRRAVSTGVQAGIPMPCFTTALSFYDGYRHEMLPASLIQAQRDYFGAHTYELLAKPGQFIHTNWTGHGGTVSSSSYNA
# [10] = yeast 75Q aggregation reduction – 75Q-TubU reporter (AID 1593); conditions: Yeast 75Q polyglutamine aggregation reporter
# [11] = blockers of cytochrome c efflux from mitochondria – biochemical, purified mitochondria (AID 1603); conditions: stronger effect = lower value;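 further: mouse liver mitochondria challenged with calcium chloride; signal normalized to the plate average as 100%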
# [12] = polyglutamine aggregate formation blockers (AID 1604); conditions: polyglutamine-induced protein aggregation inhibition assay; stronger effect = higher value; tested at 2.5 µM
# [13] = P. berghei load reduction in hepatocytes – cell-based, HepG2, luciferase luminescence, HepG2 viability, primary screen (AID 624349; in the data active means parasite load remaining mostly below about 12%, no sharp cut-off; inactive means mostly above about 10%;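 further: 100% = mean of DMSO negative control wells on the same plate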); conditions: P. berghei liver stage in HepG2, luciferase luminescence, concentration not given here; parasite load remaining: stronger effect = lower value; viability: measured here: HepG2 viability without parasites
# [14] = EMT-state selective cytotoxicity in co-culture – imaging, PC-3E GFP, TEM4-18 mCherry, primary screen (AID 1345086;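 active means compounds killing one labelled cell type while sparing the other, by normalised counts and ratio limits, not self-fluorescent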;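 on all read-outs here: cells exposed to compound for 72 h before imaging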;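 on red/green cell ratio (normalised): normalised mesenchymal count divided by normalised epithelial count so high means epithelial killing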); conditions: PC-3E GFP / TEM4-18 mCherry co-culture, imaging cell counts, at 1 µM; for red/green cell ratio (normalised): actives lie on both sides
# [15] = system: Aerobactin synthetase IucA (Klebsiella pneumoniae hvKP1); assay: IucA enzyme inhibition, primary screen, biochemical, Spectrum library (AID 1346200; call rule not given here;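 further: 100% = wells without compound and 0% = wells lacking enzyme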); conditions: malachite green pyrophosphate, A620, at 8 µM, stronger effect = lower value
# [16] = viability loss with induced miR-34 in A549 – imaging, A549 dox-inducible miR-34, nuclei and caspase counts, primary screen (AID 1347080;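 active means compounds whose cell count with miR-34 switched on is under 0.7 times the count with it off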); conditions: A549 miR-34 inducible, Hoechst nuclei count, 48 h
# [17] = biological target: NAD(+) hydrolase SARM1 (Homo sapiens) (UniProt Q6SZW1); assay: blocking NAD cleavage by SARM1 SAM-TIR – cell lysate, NAD-Glo luminescence (AID 1508614;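 active means compound whose remaining NAD level is above about 45 nM, limit read from the data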); conditions: SAM-TIR HEK293T lysate NADase, at 1 µM, stronger effect = higher value
# Chain of NAD(+) hydrolase SARM1 (Homo sapiens) (Q6SZW1 whole entry, looked up): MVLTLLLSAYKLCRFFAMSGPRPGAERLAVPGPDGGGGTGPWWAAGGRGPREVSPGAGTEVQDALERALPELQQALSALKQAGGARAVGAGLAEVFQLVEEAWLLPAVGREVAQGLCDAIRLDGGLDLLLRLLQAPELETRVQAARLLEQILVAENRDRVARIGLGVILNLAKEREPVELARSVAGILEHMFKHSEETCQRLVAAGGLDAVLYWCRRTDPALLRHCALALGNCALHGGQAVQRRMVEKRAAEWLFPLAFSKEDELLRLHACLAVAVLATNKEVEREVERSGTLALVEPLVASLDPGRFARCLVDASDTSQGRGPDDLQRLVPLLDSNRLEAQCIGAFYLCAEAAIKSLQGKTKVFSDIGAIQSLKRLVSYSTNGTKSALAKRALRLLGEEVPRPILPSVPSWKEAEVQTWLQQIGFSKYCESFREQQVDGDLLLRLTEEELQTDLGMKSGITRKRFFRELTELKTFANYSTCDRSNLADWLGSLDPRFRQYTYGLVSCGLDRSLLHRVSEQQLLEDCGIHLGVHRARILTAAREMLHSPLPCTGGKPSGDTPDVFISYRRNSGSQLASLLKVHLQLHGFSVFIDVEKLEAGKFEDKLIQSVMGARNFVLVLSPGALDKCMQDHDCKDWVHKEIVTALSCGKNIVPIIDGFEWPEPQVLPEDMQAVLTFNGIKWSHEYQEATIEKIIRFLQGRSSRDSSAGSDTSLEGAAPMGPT
# [18] = MELAS cybrid and Rieske KO viability enhancers – cell-based, MELAS cybrids, Rieske KO mouse fibroblasts, CellTiter-Glo, primary screen (AID 1508586;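 active means mean z-score across replicates of 1.96 or higher in either the MELAS or the Rieske mutant cell line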;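 further: z relative to plate mean and SD of compound and empty wells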); conditions: low glucose
# [19] = galactose survival enhancers in mitochondrial complex I cybrids – cell-based, galactose medium, ATP luminescence, primary screen (AID 1645843;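 active means z-score of at least 1.8 in each of two replicates, scored against plate mean and spread of sample wells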;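 further: positive z means more ATP and so rescue of galactose-driven cybrid death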); conditions: complex I mutant cybrid cells, 72 h, stronger effect = higher value
# [20] = measured here: epithelial PC-3E GFP cell survival
# [21] = measured here: mesenchymal TEM4-18 mCherry cell survival
# [22] = measured here: relative caspase fold change +Dox/-Dox
# [23] = measured here: total cells with miR-34 induction, stronger effect = lower value
# [24] = measured here: total cells without miR-34 induction
compound,measurement,setting,value
CN[C@@H](C)[C@H](O)c1ccccc1,nuclear beta-catenin stimulation,[1]; at 10 µM,1.4% (inactive)
same,nuclear beta-catenin stimulation,"[1]; stimulation, at 2 µM",0.6%
same,insulin secretion stimulation,[2],0% (inactive)
same,viability decrease,[3],-2.5% (inactive)
same,tube area decrease,[4],-1.6% (inactive)
same,GLP1 secretion stimulation,[5],0.8% (inactive)
same,inhibition of viability,[6],-12.5% (inactive)
same,viability decrease (inhibition),[7],5.5% (inactive)
same,viability decrease (inhibition),[8],-4.6% (inactive)
same,inhibition,[9],16.5% (inactive)
Oc1cccc2cccnc12,score,[10],0.03
same,cytochrome c release ratio,[11],0.94
same,inhibition of aggregation,[12],83.3%
same,parasite load remaining,[13],64.5% (inactive) and 25.4% (inactive)
same,viability,[13],53.5% and 57.1%
same,nuclear beta-catenin stimulation,[1]; at 10 µM,6.4% (inactive)
same,nuclear beta-catenin stimulation,"[1]; stimulation, at 2 µM",0.8%
same,insulin secretion stimulation,[2],-1% (inactive)
same,viability decrease,[3],-3.1% (inactive)
same,tube area decrease,[4],-4.7% (inactive)
same,GLP1 secretion stimulation,[5],81.5% (active)
same,inhibition of viability,[6],8.1% (inactive)
same,viability decrease (inhibition),[7],68.4% (active)
same,viability decrease (inhibition),[8],53.9% (active)
same,red/green cell ratio (normalised),[14],1.03 (inactive)
same,normalised cell number,[14]; [20],0.9
same,normalised cell number,[14]; [21],0.93
same,activity remaining,[15],111% (inactive)
same,fold change,[16]; stronger effect = lower value,0.857 (inactive)
same,fold change,[16]; [22],0.864
same,cell count,[16]; [23],8140
same,cell count,[16]; [24],9500
same,remaining NAD,[17],10 nM (inactive)
O=C(N/N=C/c1ccc([N+](=O)[O-])o1)c1cc([N+](=O)[O-])cc([N+](=O)[O-])c1O,nuclear beta-catenin stimulation,[1]; at 10 µM,0.7% (inactive)
same,nuclear beta-catenin stimulation,"[1]; stimulation, at 2 µM",1.8%
same,insulin secretion stimulation,[2],1.3% (inactive)
same,viability decrease,[3],79.6% (active)
same,tube area decrease,[4],-13.6% (inactive)
same,GLP1 secretion stimulation,[5],1% (inactive)
same,inhibition of viability,[6],29.8% (inactive)
same,viability decrease (inhibition),[7],25.2% (inactive)
same,viability decrease (inhibition),[8],4.8% (inactive)
same,red/green cell ratio (normalised),[14],1.05 (inactive)
same,normalised cell number,[14]; [20],1.03
same,normalised cell number,[14]; [21],1.08
same,fold change,[16]; stronger effect = lower value,0.946 (inactive)
same,fold change,[16]; [22],1.02
same,cell count,[16]; [23],8410
same,cell count,[16]; [24],8890
CNCC(O)c1ccc(O)cc1 (stereo not given),parasite load remaining,[13],81.5% (inactive) and 59.8% (inactive)
same,viability,[13],69.8% and 68.9%
same,nuclear beta-catenin stimulation,[1]; at 10 µM,-0.1% (inactive)
same,nuclear beta-catenin stimulation,"[1]; stimulation, at 2 µM",-2.7%
same,insulin secretion stimulation,[2],0.25% (inactive)
same,viability decrease,[3],14.7% (inactive)
same,tube area decrease,[4],-15.1% (inactive)
same,GLP1 secretion stimulation,[5],0.1% (inactive)
same,inhibition of viability,[6],-4% (inactive)
same,viability decrease (inhibition),[7],-14.6% (inactive)
same,viability decrease (inhibition),[8],-3.7% (inactive)
same,red/green cell ratio (normalised),[14],1.1 (inactive)
same,normalised cell number,[14]; [20],0.84
same,normalised cell number,[14]; [21],0.92
same,z-score,"[18]; MELAS cybrid survival, CellTiter-Glo 48 h, stronger effect = higher value",-0.35 (inactive) and -0.388 (inactive) and -0.264 (inactive)
same,z-score,"[18]; Rieske KO mouse fibroblast survival, CellTiter-Glo 72 h",-0.247 and -0.0924 and -0.396
same,remaining NAD,[17],10 nM (inactive)
same,z-score,[19],0.82 (inactive) and 0.285 (inactive)
NP(N)(=O)NC(=O)c1ccc(F)cc1,nuclear beta-catenin stimulation,[1]; at 10 µM,0.1% (inactive)
same,nuclear beta-catenin stimulation,"[1]; stimulation, at 2 µM",0.9%
same,insulin secretion stimulation,[2],-0.7% (inactive)
same,viability decrease,[3],-1.25% (inactive)
same,tube area decrease,[4],-20.9% (inactive)
same,GLP1 secretion stimulation,[5],1.1% (inactive)
same,inhibition of viability,[6],-0.3% (inactive)
same,viability decrease (inhibition),[7],31.5% (inactive)
same,viability decrease (inhibition),[8],6.6% (inactive)
same,red/green cell ratio (normalised),[14],0.99 (inactive)
same,normalised cell number,[14]; [20],0.92
same,normalised cell number,[14]; [21],0.91
same,fold change,[16]; stronger effect = lower value,0.935 (inactive) and 0.913 (inactive)
same,fold change,[16]; [22],0.958 and 0.851
same,cell count,[16]; [23],8980 and 8200
same,cell count,[16]; [24],9600 and 8990
same,remaining NAD,[17],10 nM (inactive)
same,z-score,[19],-0.31 (inactive)
